The structures appear in SMILES notation. The source made the active and inactive calls.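 How the source made its calls: active means fitted half-maximal concentration AC50 at or below ten times the highest valid tested dose, with signal falling as DNA is displaced (actives reach about 34 µM in these data); inconclusive means flat fit at moderate signal loss, or poor fit quality; inactive means the rest, including signal rising instead of falling.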

This assay can be described thus: acridine orange-DNA binding displacement – biochemical, fluorescence polarization, cherry-picked samples, set 2, artefact control for KSHV LANA DNA-binding inhibitor project, dose response (AID 504727). The note with it: series mostly up to 35 µM. For orientation: In fluorescence polarisation assays a small probe gives low polarisation when free and higher when bound to something large.
The AC50 is the concentration at which the activity in the assay is half-maximal. `Clc1ccc(C2=CC(c3ccco3)n3ncnc3N2)cc1` (stereo not drawn): the AC50 entry is “inactive”.
In the case of `COc1ccc(NC(=O)CO/N=C2/CCCc3nonc32)c(OC)c1`, the AC50 entry is “inactive”.
For `O=C(CN1C(=O)NC2(CCCC2)C1=O)Nc1ccccc1-c1ccccc1` the value was “inactive”.
To `CCOc1ccc(S(=O)(=O)N(C)c2ccc(OCC(=O)NC3=NCCS3)cc2)cc1` belongs “inactive”; to `O=C(CC1CCCC1)N1CCN(S(=O)(=O)c2ccccc2)CC1`, “inactive”.
To `CCCc1cc(C(=O)Nc2ccc(C(=O)c3ccc(C)cc3)cc2)n(C)n1` belongs “inactive”; to `Cc1ccc(CSc2ncnc3onc(C)c23)cc1`, “inactive”.
In the case of `Cc1cc(=O)c2c([nH]1)c(C)cc1[nH]c(C)c(C)c12`, the AC50 result was “inactive”.
As for `CSc1ncccc1C(=O)OCCCC(=O)c1ccc(F)cc1`, the AC50 result was “inactive”.
For `CN(c1ccccc1)S(=O)(=O)c1cccc(NS(=O)(=O)c2cccc(C(=O)O)c2)c1` the value was “inactive”.
To `Cc1cccnc1NC1(C(F)(F)F)N=C2SCCN2C1=O` (stereo not drawn) belongs “inactive”.
For `Nc1nc(SCC(=O)N2CCCCC2)[nH]c(=O)c1NC(=O)c1cccs1` the value was “inactive”; for `COc1ccc(S(=O)(=O)N2CCC(C(=O)N3CCCCC3)CC2)cc1`, “inactive”.
Regarding `C=CCOC(=O)C1=C[C@H](c2csc3ccccc23)C[C@H](OCc2ccc(CO)cc2)O1`, the AC50 result was “inactive”.
To `CN(C)/C=N/c1nc2nccc(-c3ccc(Cl)cc3)n2n1` belongs “inactive”; to `CNc1c2cccc(C)c2nc2c(C(=O)NCCN(C)C)cccc12`, 6.16 µM (active); to `CCOC(=O)C1=C(COC(=O)c2ccc([N+](=O)[O-])s2)NC(=O)NC1C` (stereo not drawn), “inactive”.
To `COC(=O)c1ccc(OCC(O)CN2CCC(C)CC2)cc1` (stereo not drawn) belongs “inactive”.
For `CNC(=S)Nc1cccc(C(=O)OC)c1` the value was “inactive”.
Consider `CC1=C(O)C(=O)C(C2=C(O)C(=O)C(C)=C(O)C2=O)=C(O)C1=O`, for which the AC50 entry was “inactive”.
For `CC(C)CCN1C(=O)c2cccc3c(N)ccc(c23)C1=O` the value was 7.39 µM (active); for `CCCN(CCC)C(=O)C1c2ccccc2Oc2ccccc21`, “inactive”; for `CCOc1ccc(-n2c(Cc3cc(=O)[nH]c(=O)[nH]3)nnc2SCc2cccnc2)cc1`, “inactive”.
For `CC(C)CC(=O)Nc1nnc(CSCc2ccc(F)cc2)s1` the value was “inactive”; for `COc1cc(OC)cc(-c2c(-c3ccsc3)c3cc(Br)ccc3n2C)c1`, “inactive”.
As to `COC(=O)c1cccc(COC(=O)c2ccccc2NC(=O)c2ccco2)c1`, the AC50 entry was “inactive”.
To `CC(=O)Nc1ccc(S(=O)(=O)Nc2ccccc2N2CCOCC2)cc1` belongs “inactive”.
To `Cc1cc(C)n2nc(C(=O)OC(C)C(=O)c3cc(C)c(C)cc3C)nc2n1` (stereo not drawn) belongs “inactive”; to `O=C1CCN2C=Nc3cccc4ccc1c2c34`, 2.29 µM (active).
To `Cc1c(Cl)cccc1NS(=O)(=O)c1ccc2c(c1)C1C=CCC1C(c1ccc(C(=O)O)cc1)N2` (stereo not drawn) belongs “inactive”; to `Nc1c(/C=C2/C=CC(=O)C(O)=C2)c(=O)nc2sc(CC(=O)N3CCCC3)nn12`, “inactive”; to `CCN(CC(=O)Nc1c(F)cccc1F)C(=O)CCCc1cccs1`, “inactive”.
`Nc1ccc2nc3c(=O)n(C4CCCCC4)c(=O)[nH]c3nc2c1`: the AC50 was 3.19 µM (active).
For `Cc1cc(C(F)(F)F)c2c(N)c(C(=O)Nc3cc(C)on3)sc2n1` the value was “inactive”.
`O=C(NCCCN1CCCC1=O)c1ccc2c(c1)ncn2C1CCCCC1`: the AC50 result is “inactive”.
For `COc1[nH]c(/N=C/c2ccccc2)c(C#N)c1C#N` the value was “inactive”; for `O=C1c2cccc3c(N4CCCCC4)ccc(c23)C(=O)N1c1cccc(O)c1`, “inactive”.
Regarding `Cc1cc2nc3c(=O)[nH]c(=O)[nH]c3nc2c([N+](=O)[O-])c1N`, the AC50 was 2.41 µM (active).

For the origin of these results see PubChem BioAssay AID504727 (Broad Institute, 2011).
